Out of some 320,000 compounds screened, about 2,100 (0.66%) were called active. Inconclusive results (about 53%) are left out. This is one part of a sample in which actives are shown more often than they occur. Calls come from the whole dose curve; as a rule, active = well fitted inhibition curve with a large enough effect in the signal ratio, with a control signal flat (not every such curve was filed as active); inconclusive = small, poorly fitted or top-dose-only effect, or effect the other way, or a change in a side signal; inactive = flat fitted curve, though single readings scatter; the % refers to the signal ratio.
Potency is the fitted concentration of half-maximal effect.

The experiment in a line: qHTS Assay for Lipid Storage Modulators in Drosophila S3 Cells.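 For cell number change: cells counted by Cell Tracker Red CMTPX staining in the red channel.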 For lipid storage change, negative = inhibition: % is set by controls: 0 for no effect and ±100 for the full control effect. The following applies: BODIPY lipid droplet fluorescence, 18-24 h, cells fed with added oleic acid; cell number change: measured here: cell count max response; series mostly up to 46.1 µM; lipid storage change, negative = inhibition: at the top concentration. The essentials:
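Laser-scanning cytometry quantifies lipid droplet accumulation (500–530 nm total intensity; droplet/cell object ratio) in oleic acid-fed (400 uM added) Drosophila S3 cells treated with a concentration series. 20 uM Triacsin C defined 100% inhibition.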
(In general: qHTS replaces the single test concentration by a dilution series.)
On to `CCc1ccccc1NC(=S)N(CCN1CCCCC1)Cc1ccco1`, for which the “lipid storage change, negative = inhibition” value is -1.49% (inactive) and the cell number change was 5.79%.

For the compound `C=CCNC(=O)c1ccc(Sc2ccc(C)cc2)c([N+](=O)[O-])c1`, the “lipid storage change, negative = inhibition” value is -20% (inactive) and the cell number change is -8.5%. On to `CC(C)(C)NC(=O)NC12CC3CC(CC(C3)C1)C2`, for which the “lipid storage change, negative = inhibition” value was 7.75% (inactive) and the cell number change is 0.331%. For `COc1ccccc1CN1CCN(C(CC(C)C)c2nnnn2Cc2cccs2)CC1` (stereo unspecified), the compound was classed as inactive. Consider `Cc1cc(C)c(O)c(-c2cc(C(=O)Nc3cccnc3)[nH]n2)c1`, for which the “lipid storage change, negative = inhibition” value is -22.1% (inactive) and the cell number change is -5.15%. Consider `COc1ccc(Nc2nc(Cl)nc(Nc3ccc(OC)cc3OC)n2)c(OC)c1`, for which the “lipid storage change, negative = inhibition” value was -9.46% (inactive) and the cell number change is -11.9%. Turning to `Cc1cc(C)n(-c2nnc(C)n2/N=C/c2ccccc2O)n1`, the Potency is 18.4 µM (active) and the cell number change is -5.58%. As for `CC(C)CCn1c(CN(C)Cc2ccccc2)nc2c1c(=O)n(C)c(=O)n2C`, the “lipid storage change, negative = inhibition” value is 15.2% (inactive) and the cell number change stood at -8.94%.

On to `O=C(NC1CCN(S(=O)(=O)c2ccc(Cl)c(F)c2)CC1)c1cccnc1`, for which the “lipid storage change, negative = inhibition” value was -20% (inactive) and the cell number change came out at -17.9%.

Turning to `CC(=O)NC(c1cccs1)c1cc(Br)c2cccnc2c1O` (stereo unspecified), the call was inactive and the cell number change turned out to be 16.4%. Turning to `Cc1nnc(NC(=O)c2sc3nc(-c4cccs4)cc(C(F)(F)F)c3c2N)s1`, the Potency was 9.2 µM (active) and the cell number change is 18.6%.

`CN(C)Cc1c(C(=O)N/N=C/c2ccccc2OCc2c(F)cccc2Cl)nnn1-c1nonc1N`: the Potency is 4.11 µM (active) and the cell number change was 0.435%. With `COc1ccc(C(=O)N/C(=C\c2cn(C)c3ccccc23)C(=O)N2CCN(C)CC2)cc1OC`, the outcome was inactive and the cell number change is 0.763%.

Regarding `COc1cc(NC(=O)CCc2c(C)[nH]c(=O)c(C#N)c2C)cc(OC)c1`, the Potency is 0.058 µM (active) and the cell number change was -2.94%. For `Cn1c(SCc2ccccn2)nc2c1c(=O)[nH]c(=O)n2C`, the Potency is 2.59 µM (active) and the cell number change is 0.681%. With `COc1ccc(NC(=O)C2CCCN(C(=O)Nc3ccc(OC)cc3)C2)cc1` (stereo unspecified), the Potency is 1.03 µM (active) and the cell number change is 16.7%.

In the case of `COc1ccc(CNC(=O)CN2c3ccccc3S(=O)(=O)c3ccccc32)cc1`, the compound was classed as inactive. On to `COc1cc2c(cc1OC)CN(c1nc(-c3cccnc3)nc3ccccc13)CC2`, for which the “lipid storage change, negative = inhibition” value is 13.7% (inactive) and the cell number change was 13.3%. In the case of `O=C(CSc1nnc(Nc2ccccc2F)s1)NC1CCCC1`, the Potency is 11.6 µM (active) and the cell number change was found to be -17.4%. Turning to `O=C1CCc2cc(S(=O)(=O)NC3CCCCC3)cc3c2N1CC3`, the outcome was “inactive [at 0.0737 µM]”. In the case of `COc1ccc(NC(=O)Cn2cnc3c(nnn3-c3ccc(C)cc3)c2=O)cc1`, the cell number change came to -12.8% and the lipid storage change, negative = inhibition was -12.6% [at 9.22 µM] (inactive). On to `COc1ccccc1NC(=O)c1ccc2nsnc2c1`, for which the Potency is 3.66 µM (active) and the cell number change is 21.1%. On to `COc1nc(N/N=C/c2ccc(-c3cccc([N+](=O)[O-])c3)o2)nc(N2CCOCC2)n1`, for which the “lipid storage change, negative = inhibition” value was 7.42% (inactive) and the cell number change is -9.45%. As for `O=C(Cn1nnc(-c2cccs2)n1)NCc1ccco1`, the “lipid storage change, negative = inhibition” value was 6.95% (inactive) and the cell number change came to 14.3%. With `COc1ccc(OC[C@@H](O)CNC(=O)c2cccc3c2C(=O)c2ccc(Cl)cc2S3(=O)=O)cc1`, the “lipid storage change, negative = inhibition” value is 6.63% (inactive) and the cell number change is 6.27%.

As for `O=C(NC(Cc1ccccc1)C(=O)O)/C(=C\c1cccc([N+](=O)[O-])c1)NC(=O)c1ccco1` (stereo unspecified), the call was inactive. For the compound `O=C(Cc1ccccc1)NN1C(=O)C2C3C=CC([C@@H]2C1=O)C31CC1` (stereo partly specified), the “lipid storage change, negative = inhibition” value was -2.59% (inactive) and the cell number change was -3.77%. As for `COc1ccc(CNC(=O)c2ccc(Cl)c(S(=O)(=O)N3CCOCC3)c2)cc1OC`, the Potency is 1.64 µM (active) and the cell number change is -21%. As for `CCc1nn(CCCC(=O)N2CCC(C)CC2)c(=O)c2cc3occc3n12`, the Potency was 4.11 µM (active). Turning to `CS(=O)(=O)NCCCCNc1ccc(C(F)(F)F)cc1[N+](=O)[O-]`, the “lipid storage change, negative = inhibition” value was 3.4% (inactive) and the cell number change is 4.42%. Regarding `Cc1ccc(/C=N/NC(=O)CSc2nc3ccccc3[nH]2)o1`, the compound was called inactive and the cell number change was found to be 23.1%. As for `COc1cccc2c1cc1c(=O)n(CC(=O)NC3CCCCC3)nc(C)n12`, the “lipid storage change, negative = inhibition” value was 7.54% (inactive) and the cell number change is -12.9%.

Regarding `O=S(=O)(N/N=C\C=C\c1ccccc1)c1ccc(Cl)cc1`, the Potency was 11.6 µM (active) and the cell number change is -34.4%. `Nc1ncc(Br)cc1S(=O)(=O)Nc1ccccc1F`: the “lipid storage change, negative = inhibition” value is -1.29% (inactive). For the compound `O=C(CCCC(=O)c1ccccc1)NCCc1ccccc1F`, the “lipid storage change, negative = inhibition” value was 2.38% (inactive) and the cell number change was 22%. In the case of `COc1ccc(OC)c(NC(=O)NCCc2cccc(Cl)c2)c1`, the “lipid storage change, negative = inhibition” value is 12.6% (inactive) and the cell number change was 4.18%. As to `O=c1c(Cl)c(NCc2ccco2)cnn1C12CC3CC(CC(C3)C1)C2`, the “lipid storage change, negative = inhibition” value was -19% (inactive) and the cell number change amounted to -8.21%. With `CCOc1ccc(S(=O)(=O)Nc2nc3ccccc3nc2-n2ccc(=NC(=O)c3ccccc3C)cc2)cc1`, the “lipid storage change, negative = inhibition” value is -19.1% (inactive) and the cell number change came to -0.599%.

`CCOC(=O)CC(NC(=O)c1cc2ccccc2oc1=O)c1cccc([N+](=O)[O-])c1` (stereo unspecified): the “lipid storage change, negative = inhibition” value is 11.5% (inactive) and the cell number change was 11.6%. The matching figures for `NC(=O)N/N=C(/CCCCCC/C(=N\NC(N)=O)c1ccccc1)c1ccccc1`: -11.9% (inactive) and 2.15%. As for `CCc1ccc(S(=O)(=O)/N=C2\C=C(Nc3ccc(O)cc3)C(=O)c3ccccc32)cc1`, the compound was classed as inactive and the cell number change is 15.8%. Regarding `COc1ccc(S(N)(=O)=O)cc1-c1nnc2c3ccccc3c(C)nn12`, the “lipid storage change, negative = inhibition” value is -0.656% (inactive) and the cell number change was determined as -15.7%. Take `O=C(Nc1cccc(C(F)(F)F)c1)c1cccnc1NCCO`: the Potency was 9.2 µM (active) and the cell number change was 17.5%. With `CC(=O)c1cccc(NC(=O)c2ccc(C(=O)Nc3cccc(C(C)=O)c3)nc2)c1`, the “lipid storage change, negative = inhibition” value was -11.2% (inactive) and the cell number change was determined as 0.877%.

With `Cc1ccc2[nH]c(=O)c(CN(C)C(=O)c3cccs3)cc2c1`, the “lipid storage change, negative = inhibition” value is -3.04% (inactive) and the cell number change is -11.8%. On the same counts, the results for `Cc1ccnc(NC(=O)c2ccc(N3C(=O)CCC3=O)cc2)c1` are -7.96% (inactive) and -2.76%.

These data come from PubChem BioAssay AID2685 (National Center for Advancing Translational Sciences (NCATS), 2010).
